This is an account of results in PubChem BioAssay.

Structures are written as SMILES. The source made the active and inactive calls.

Assay [1] is described as follows: small molecules captured by biotinylated probe aFSTL3 – biochemical, small-molecule microarray, fluorescence 635/667, stem cell growth factor project, primary screen (AID 1064).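 Also: measures binding of the biotinylated anti-FSTL3 antibody to printed compounds.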 The following applies: higher = more signal.
Assay [2] in a line: binders from COS7 lysate, DM2A8 probe, primary screen, torsin A project, cell lysate, small-molecule microarray, fluorescence 635/667 (AID 1065). The following applies: higher = more signal, COS7 lysate expressing mutant human TOR1A.
Assay [3] can be described thus: small molecules captured by biotinylated probe aFGF2 – biochemical, small-molecule microarray, fluorescence 635/667, stem cell growth factor project, primary screen (AID 1067).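 Also: measures binding of biotinylated aFGF2 protein to printed compounds on slides; z-score merges feature fluorescence and signal-to-noise across triplicate slides.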 The settings on record: higher = more signal.
Assay [4] in a line: small molecules captured by biotinylated probe aFGF10 – biochemical, small-molecule microarray, fluorescence 635/667, stem cell growth factor project, primary screen (AID 1071).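 Also: score merges 667 nm spot intensity and signal to noise from triplicate slides.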 The settings on record: higher = more signal.
The target in assay [5] is Neurogenic locus notch homolog protein 2 (Homo sapiens) (UniProt Q04721). Description: small molecules binding Notch2 protein – biochemical, small-molecule microarray, 635 nm fluorescence, stem cell growth factors, primary screen (AID 1073). The following applies: higher = more signal.
Assay [6] concerns the target Pro-neuregulin-1, membrane-bound isoform (Homo sapiens) (UniProt Q02297). Description: small molecules binding neuregulin-1 protein – biochemical, small-molecule microarray, fluorescence 635/667, psychiatric disease protein project, primary screen (AID 1075).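 Also: score combines 667 nm spot fluorescence with signal to noise.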 The settings on record: NRG1 binding, 635 nm fluorescence, higher = more signal.
The subject of assay [7] is Neuregulin-1 EGF-like domain. Description: small molecules binding NRG1 EGF domain – biochemical, small-molecule microarray, 635 nm fluorescence, primary screen (AID 1081).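 Also: binding of the protein to compounds printed on small-molecule microarray slides.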 The following applies: higher = more signal.
The nature of assay [8]: FRG1 expression reporter modulators in myotubes – cell-based, C2C12 myotubes, firefly/Renilla luciferase, luminescence, FRG1 inhibition for FSHD, primary screen (AID 1084). The settings on record: FRG1 promoter luciferase, higher = more signal, called active from +8 up or from −8 down.
The nature of assay [9]: small molecules captured by biotinylated probe aFST – biochemical, small-molecule microarray, fluorescence 635/667, stem cell growth factor project, primary screen (AID 1086).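 Also: score merges 667 nm fluorescence with signal-to-noise of each printed compound spot.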 The settings on record: higher = more signal.
Assay [10] can be described thus: binders of probe aHhip on microarray, primary screen, stem cell growth factor project, biochemical, small-molecule microarray, fluorescence 635/667 (AID 1087).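 Also: score merges spot fluorescence at 667nm with spot signal to noise ratio.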 The following applies: higher = more signal.
For assay [11], the system named is PRMT1 (protein arginine N-methyltransferase 1). Nature of the assay: small molecules binding arginine methyltransferase PRMT1 – biochemical, small-molecule microarray, 635 nm fluorescence, primary screen (AID 1088).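 Also: binding of Prmt1 protein to compounds spotted on small-molecule microarray slides.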 The settings on record: higher = more signal.
The nature of assay [12]: growth effects on S. cerevisiae YJM789 – YJM789 clinical isolate, OD600, 24 h, basal, primary screen (AID 1089).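 Also: growth of clinical yeast isolate S. cerevisiae YJM 789 seeded 1000 cells per well; test concentration not given here.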 The settings on record: higher = more signal, called active from +8 up or from −8 down.
Assay [13] can be described thus: S. pombe growth modifiers, basal conditions – strain 972, OD600, 24 h, no modulator, primary screen (AID 1090).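 Also: basal condition with compound alone and no growth modifier present; test concentration not given here.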 The settings on record: S. pombe 972 growth, higher = more signal, called active from +8 up or from −8 down.
The nature of assay [14]: budding yeast growth modifiers under rapamycin – strain BY4716, OD600, 96 h, primary screen (AID 1091). Also: test concentration not given here. The following applies: S. cerevisiae BY4716 + rapamycin, higher = more signal, called active from +8 up or from −8 down.
Assay [15] deals with Torsin-1A-interacting protein 2 (Homo sapiens) (UniProt Q8NFQ8). Description: small molecules binding lysate-expressed LULL1 – cell lysate, human LULL1 lysate, 635/667 nm fluorescence, primary screen (AID 1092).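 Also: probe is lysate of COS7 cells overexpressing human LULL1; score merges per-feature 667 nm fluorescence with signal-to-noise.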 The following applies: small-molecule microarray, hLULL1 lysate binding, 635 nm fluorescence; higher = more signal.
Torsin-1A-interacting protein 2 (Homo sapiens), sequence (Q8NFQ8 whole entry, looked up): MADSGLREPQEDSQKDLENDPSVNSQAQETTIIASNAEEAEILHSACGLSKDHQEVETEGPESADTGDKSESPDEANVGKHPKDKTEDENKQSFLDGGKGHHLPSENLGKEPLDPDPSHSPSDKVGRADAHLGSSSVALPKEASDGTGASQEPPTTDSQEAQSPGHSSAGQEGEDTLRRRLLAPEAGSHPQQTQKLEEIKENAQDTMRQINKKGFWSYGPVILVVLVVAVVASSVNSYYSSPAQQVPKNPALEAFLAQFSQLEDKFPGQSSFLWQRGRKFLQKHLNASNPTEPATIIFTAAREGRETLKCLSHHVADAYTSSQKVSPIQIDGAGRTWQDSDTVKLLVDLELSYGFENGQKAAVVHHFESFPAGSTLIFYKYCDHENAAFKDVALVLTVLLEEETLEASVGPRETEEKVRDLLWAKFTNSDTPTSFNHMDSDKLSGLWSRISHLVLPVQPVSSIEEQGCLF
Assay [16] is described as follows: optical density change of DRC41 E. coli – strain DRC41, OD650, 24 h, E. coli filamentation project, primary screen (AID 1093).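 Also: MC1000 strain lacking acrAB efflux and sulA so SOS filamentation is blocked; test concentration not given here.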 The settings on record: E. coli DRC41 growth, higher = more signal, called active from +8 up or from −8 down.
Assay [17] can be described thus: probe aLefty2 binding to arrayed compounds – biochemical, biotinylated probe, 635/667 nm fluorescence, primary screen (AID 1094).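 Also: score merges spot fluorescence near 667 nm with spot signal-to-noise ratio.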 The settings on record: small-molecule microarray, higher = more signal.
Assay [18] relates to Noggin (protein binding on small-molecule microarray). Nature of the assay: small molecules binding Noggin protein – biochemical, 635/667 nm fluorescence, primary screen (AID 1095).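 Also: score merges 667 nm feature fluorescence with signal to noise over triplicate slides.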 The following applies: 635 nm fluorescence, higher = more signal.
The target of assay [19] is Neurogenic locus notch homolog protein 3 (Homo sapiens) (UniProt Q9UM47). Description: small molecules binding NOTCH3 protein – biochemical, 635/667 nm fluorescence, primary screen (AID 1096). The following applies: small-molecule microarray, 635 nm fluorescence, higher = more signal.
Neurogenic locus notch homolog protein 3 (Homo sapiens), sequence (Q9UM47 whole entry, looked up): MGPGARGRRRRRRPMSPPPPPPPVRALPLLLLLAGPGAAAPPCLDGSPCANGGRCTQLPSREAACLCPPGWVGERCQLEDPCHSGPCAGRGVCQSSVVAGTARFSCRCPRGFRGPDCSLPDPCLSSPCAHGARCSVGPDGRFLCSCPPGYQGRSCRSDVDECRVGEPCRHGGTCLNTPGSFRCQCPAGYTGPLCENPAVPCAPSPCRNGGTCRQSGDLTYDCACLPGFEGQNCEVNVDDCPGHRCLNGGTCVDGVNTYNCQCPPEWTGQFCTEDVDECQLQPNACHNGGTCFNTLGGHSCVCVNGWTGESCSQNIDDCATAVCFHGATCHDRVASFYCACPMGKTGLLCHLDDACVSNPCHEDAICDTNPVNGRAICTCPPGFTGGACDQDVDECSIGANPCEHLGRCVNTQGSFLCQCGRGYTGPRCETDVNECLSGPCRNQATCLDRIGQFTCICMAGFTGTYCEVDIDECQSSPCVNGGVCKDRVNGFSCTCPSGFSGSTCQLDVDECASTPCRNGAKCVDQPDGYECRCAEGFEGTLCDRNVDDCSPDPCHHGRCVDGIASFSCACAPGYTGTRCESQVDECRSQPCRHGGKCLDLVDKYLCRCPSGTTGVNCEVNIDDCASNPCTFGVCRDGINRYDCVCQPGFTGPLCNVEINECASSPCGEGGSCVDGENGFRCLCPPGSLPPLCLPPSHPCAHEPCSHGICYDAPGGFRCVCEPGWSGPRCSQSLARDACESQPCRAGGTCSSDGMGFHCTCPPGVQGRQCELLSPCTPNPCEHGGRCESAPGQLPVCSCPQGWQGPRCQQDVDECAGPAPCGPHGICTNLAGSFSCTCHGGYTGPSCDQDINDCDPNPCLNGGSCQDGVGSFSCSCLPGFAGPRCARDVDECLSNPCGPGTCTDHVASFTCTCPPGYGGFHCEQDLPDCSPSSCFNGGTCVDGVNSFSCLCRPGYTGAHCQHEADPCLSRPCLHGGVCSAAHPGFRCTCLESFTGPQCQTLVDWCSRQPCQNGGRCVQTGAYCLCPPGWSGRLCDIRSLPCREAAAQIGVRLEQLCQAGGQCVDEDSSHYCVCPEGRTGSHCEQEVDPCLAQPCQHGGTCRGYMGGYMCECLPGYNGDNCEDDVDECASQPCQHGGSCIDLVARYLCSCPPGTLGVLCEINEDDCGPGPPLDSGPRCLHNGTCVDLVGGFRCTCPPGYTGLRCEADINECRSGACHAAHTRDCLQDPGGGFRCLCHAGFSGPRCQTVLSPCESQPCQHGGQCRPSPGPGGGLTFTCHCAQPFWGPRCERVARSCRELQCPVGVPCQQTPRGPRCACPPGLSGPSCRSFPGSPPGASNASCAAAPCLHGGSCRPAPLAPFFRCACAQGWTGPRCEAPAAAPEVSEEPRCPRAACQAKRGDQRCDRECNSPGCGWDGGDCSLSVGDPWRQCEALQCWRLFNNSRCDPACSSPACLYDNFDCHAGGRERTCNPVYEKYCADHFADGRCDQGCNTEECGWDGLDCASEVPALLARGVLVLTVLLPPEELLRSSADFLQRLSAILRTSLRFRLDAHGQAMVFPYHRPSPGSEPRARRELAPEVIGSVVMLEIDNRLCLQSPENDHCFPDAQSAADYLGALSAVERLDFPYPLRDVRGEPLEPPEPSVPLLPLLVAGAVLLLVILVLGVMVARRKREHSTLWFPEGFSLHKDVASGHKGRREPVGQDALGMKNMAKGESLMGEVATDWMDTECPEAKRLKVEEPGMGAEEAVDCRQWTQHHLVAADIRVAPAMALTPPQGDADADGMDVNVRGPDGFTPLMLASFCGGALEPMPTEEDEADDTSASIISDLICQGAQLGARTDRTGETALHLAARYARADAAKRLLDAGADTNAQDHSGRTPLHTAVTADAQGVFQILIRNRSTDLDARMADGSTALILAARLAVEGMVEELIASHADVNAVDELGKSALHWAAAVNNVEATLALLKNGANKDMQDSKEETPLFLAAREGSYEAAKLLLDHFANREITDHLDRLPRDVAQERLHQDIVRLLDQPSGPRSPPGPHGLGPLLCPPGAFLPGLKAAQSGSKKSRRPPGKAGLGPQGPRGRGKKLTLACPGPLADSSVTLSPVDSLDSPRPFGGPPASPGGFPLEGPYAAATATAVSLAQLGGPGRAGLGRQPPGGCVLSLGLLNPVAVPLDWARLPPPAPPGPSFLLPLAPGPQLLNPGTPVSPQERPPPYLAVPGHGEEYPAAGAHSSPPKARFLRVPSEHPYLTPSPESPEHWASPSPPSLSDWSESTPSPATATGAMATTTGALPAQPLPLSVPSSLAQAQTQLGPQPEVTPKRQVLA
The nature of assay [20]: probe aEGFR binding to arrayed compounds – biochemical, biotinylated probe, 635/667 nm fluorescence, primary screen (AID 1097).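 Also: probe is a biotinylated anti-EGFR antibody binding compounds printed on slides; score combines fluorescence near 667 nm and signal to noise of each spot.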 The following applies: small-molecule microarray, higher = more signal.

Pro-neuregulin-1, membrane-bound isoform (Homo sapiens), sequence (Q02297 whole entry, looked up, the tested form may be a part, canonical isoform): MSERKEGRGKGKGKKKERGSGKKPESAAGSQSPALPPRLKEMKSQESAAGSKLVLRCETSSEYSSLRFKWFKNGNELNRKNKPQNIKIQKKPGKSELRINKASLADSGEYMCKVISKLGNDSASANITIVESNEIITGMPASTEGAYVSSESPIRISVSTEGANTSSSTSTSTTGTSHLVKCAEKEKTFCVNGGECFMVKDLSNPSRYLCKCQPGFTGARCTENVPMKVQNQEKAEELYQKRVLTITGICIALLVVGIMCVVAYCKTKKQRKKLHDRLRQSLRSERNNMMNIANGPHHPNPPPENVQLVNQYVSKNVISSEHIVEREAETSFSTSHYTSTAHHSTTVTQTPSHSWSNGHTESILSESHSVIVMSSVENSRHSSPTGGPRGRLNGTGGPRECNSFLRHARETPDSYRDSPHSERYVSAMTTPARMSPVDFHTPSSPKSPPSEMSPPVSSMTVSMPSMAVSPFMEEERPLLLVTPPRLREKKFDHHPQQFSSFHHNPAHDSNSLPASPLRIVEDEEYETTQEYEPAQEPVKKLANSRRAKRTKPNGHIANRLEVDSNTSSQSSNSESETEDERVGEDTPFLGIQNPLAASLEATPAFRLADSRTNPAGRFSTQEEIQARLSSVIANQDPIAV

With `CCOC(=O)C[C@H]1[C@H](OC(=O)c2cc3ccccc3oc2=O)[C@@H](NC(=O)c2ccc3ccccc3c2)c2cc(OCCCO)ccc2N1C(=O)Cc1ccc(OC)cc1`, the composite z-score was -0.59 in [1]; -0.0976 in assay [2]; -0.196 in assay [3]; 0.531 in assay [4]; 0.759 in assay [5]; 0.711 in assay [6]. Besides, the composite z-score in assay [7] is 0.936; in assay [9], 0.73; in assay [10] it was 0.0505; in assay [11], 0.631; in [15] it was 2.48; in assay [17], -0.0359. Further, the composite z-score came out at 0.405 in assay [18], 0.872 in [19] and 0.0009 in assay [20]. In addition, the z-score in [8] is -0.0206 (inactive); in assay [12], 0.173 (inactive); in [13], 0.106 (inactive); in assay [14] it was -1.33 (inactive); in assay [16] it was -0.436 (inactive).
Consider `C=C/C=C/[C@@H]1C(=C)CN([C@@H](Cc2ccccc2)C(=O)OC)[C@H]1[C@@H](O)Cc1ccccc1`, for which the composite z-score in [1] was -0.252; in [2], 0.814; in assay [3], -0.109; in [4] it was 0.34; in [5], 0.186; in assay [6], 0.404. For the same molecule, the composite z-score is 1 in assay [7]; 0.101 in assay [9]; -0.0645 in assay [10]; 1.44 in assay [11]; 1.57 in assay [15]; -0.0975 in assay [17]. The composite z-score is 0.0905 in assay [18], 0.731 in [19] and -0.0228 in [20]. Further, the z-score was -0.661 (inactive) in [8]; -0.03 (inactive) in [12]; -1.63 (inactive) in assay [13]; 0.415 (inactive) in assay [14]; 0.85 (inactive) in [16].
As for `CN(C)C(=O)[C@@]1(Cc2ccccc2N=[N+]=[N-])N=C(c2ccc(OCCCO)cc2)O[C@H]1c1ccccc1`, the composite z-score was 0.657 in assay [1]; 0.687 in assay [2]; 0.0282 in assay [3]; 0.359 in assay [4]; 1.63 in assay [5]; 1.2 in assay [6]. Also, the composite z-score in assay [7] came out at 1.32; in assay [9], 1.23; in assay [10] it was 0.294; in [11] it was 1.57; in [15] it was 3.38; in assay [17], 0.58. For the same molecule, the composite z-score in [18] is -0.125; in assay [19] it was 1.12; in assay [20] it was 0.35. The z-score is -1.75 (inactive) in assay [8]; 0.687 (inactive) in [12]; -4.17 (inactive) in assay [13]; 1.23 (inactive) in assay [14]; 0.1 (inactive) in [16].
In the case of `CCCNC(=O)[C@@]1(C)c2ccccc2C(=O)N(Cc2ccccc2)[C@H]1c1ccc(CO)cc1`, the composite z-score in [1] was 1.93; in assay [2], -0.685; in assay [3] it was 0.12; in assay [4] it was 1.32; in assay [5], -1.28; in assay [6], 1.97. Moreover, the composite z-score in assay [7] was determined as 0.974; in assay [9], 0.476; in assay [10] it was 0.106; in assay [11], 1.54; in assay [15], 2.76; in assay [17] it was 0.0844. Besides, the figures for the composite z-score in assay [18], in assay [19] and in assay [20] were -1.1, -0.127 and -0.094, respectively. Moreover, the z-score in assay [8] was -1.98 (inactive); in [12], -0.864 (inactive); in assay [13], -1.08 (inactive); in [14] it was -0.871 (inactive); in [16], 1.32 (inactive).
In the case of `C=C(C(=O)CC[C@@H](OC(=O)c1ccccc1-c1ccccc1C(=O)O)c1ccccc1OCCO)C(C)C`, the composite z-score in assay [1] is -0.248; in [2], 0.95; in [3] it was -0.113; in assay [4], 0.858; in assay [5], 0.493; in assay [6], 0.0729. In addition, the composite z-score in [7] was 0.838; in assay [9], 0.111; in assay [10], 0.233; in assay [11], 1.55; in [15] it was 1.14; in assay [17], -0.0617. The composite z-score in [18] is 1.36; in assay [19] it was 1.05; in [20], -0.112. Moreover, the z-score is 0.16 (inactive) in [8]; -1.28 (inactive) in assay [12]; -0.832 (inactive) in [13]; -1.88 (inactive) in assay [14]; 0.293 (inactive) in [16].
